# High-throughput results as filed in PubChem.
# Sampled rows, rich in hits. Any-hit rate of the full collection: about 13%.
# Shiga toxin inh = A qHTS for Small Molecule Inhibitors of Shiga Toxin | Vero cells, Shiga toxin protein synthesis inhibition reporter | actives 9.2% (n = 290,000) | inhibition, % at 38.7 µM; in the data active = inhibition mostly above about 28%, no sharp cut-off; inactive = mostly below about 43%; also: 0% is about no effect
# Cycloheximide cs = Cycloheximide Counterscreen for Small Molecule Inhibitors of Shiga Toxin. cell reporter, cycloheximide protein synthesis inhibition counterscreen. max response, %. actives 12% (n = 300,000). AID 2314, 2010; in the data active = max response mostly above about 13%, no sharp cut-off; inactive = mostly below about 14%; also: read at 38.3 µM for the half of the compounds with a filed dose; 0% is about no effect
# LASV entry inh = qHTS for Inhibitors of binding or entry into cells for Lassa Virus. AID 540256, 2011. Lassa virus pseudotype entry inhibition, cell reporter. actives 1.2% (n = 300,000). Potency, µM (highest dose often 37.9 µM), for inactives: top-dose activity change, negative = inhibition, actives largely listed as inhibitors; calls by dose curve; tested in HEK293 cells; also: potency is read from the fitted curve at half-maximal effect; % is scaled to controls: 0 for no effect and ±100 for the full control effect; nearly all actives have a fitted effect of over 50% in size
# FMDV inh = High Throughput Screening for Foot and Mouth Disease Virus Antivirals. FMDV antiviral cell-based qHTS. actives 1.2% (n = 410,000). Potency, µM (titrated, usually from 57.9 µM), without a hit: at the top dose activity change, negative = inhibition, most hits filed as inhibitors. AID 1159524, 2015; calls by dose curve; tested in HEK293T cells; also: read-out not given here; potency is read from the fitted curve at half-maximal effect; % is scaled to controls: 0 for no effect and ±100 for the full control effect; nearly all actives have a fitted effect of over 45% in size
# MARV entry inh = qHTS for inhibitors of binding or entry into cells for Marburg Virus; Marburg virus pseudotyped entry inhibition, cell reporter; actives 1.8% (n = 300,000); Potency, µM (doses to about 37.8 µM), without a hit: at the top dose activity change, negative = inhibition, hits mostly inhibitors; AID 540276, 2011; calls by dose curve; tested in HEK293 cells; also: potency is read from the fitted curve at half-maximal effect; % is scaled to controls: 0 for no effect and ±100 for the full control effect
# HCV inhibitor = qHTS Assay for Inhibitors of Hepatitis C Virus (HCV); Huh7.5.1 HCVcc-Cre infection, luciferase reporter, 44 h; Potency, µM (series often up to 41.8 µM), for the others: at the highest dose activity change, negative = inhibition, most hits filed as inhibitors; actives 3.4% (n = 340,000); AID 651820, 2012; active = well fitted inhibition curve with a large enough effect; inconclusive = small, poorly fitted or top-dose-only effect, or another doubt; inactive = no such curve, though single readings can be large or run the other way; also: potency is read from the fitted curve at half-maximal effect; % is scaled to controls: 0 for no effect and ±100 for the full control effect
#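 Whole-lifecycle infectious HCVcc-Cre system; cells 1,000/well, compound then virus (~0.5 moi) added 4 h after plating, 44 h culture. Luciferase read 15 sec following 15 min substrate incubation, room temp.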
# * = called active by the depositor; i = inactive; ? = inconclusive; . = no result given; [ ] = dose if it differs, or a comment.
SMILES,Shiga toxin inh,Cycloheximide cs,LASV entry inh,FMDV inh,MARV entry inh,HCV inhibitor
CCOc1ccc(N2C(=O)CC(Sc3nc(C)cc(C)n3)C2=O)cc1 (stereo not given),-1.6,5.6,11.1%,.,3.8%,10.5%
CCOC(=O)C1=C(N)OC2=C(C(=O)CCC2)C1c1ccc(C)s1 (stereo not given),79.8*,44.3*,29.3%,.,28.9%,4.8%
O=C(N/N=C\c1cc2c(cc1[N+](=O)[O-])OCO2)c1cccs1,20.0,7.6,28.2%[46.1 µM],-5.4%,?,-16.3%
COc1ccc(NC(=O)c2cc3c(s2)CCC(C)C3)cc1S(=O)(=O)N1CCOCC1 (stereo not given),11.0,10.2,23.1µM*,28.2µM*,?,?
O=C(Nc1ccc(N2CCOCC2)c(Cl)c1)c1ccc([N+](=O)[O-])o1,17.0,18.9*,.,0.0%,.,11.2µM*
O=C(NCc1ccc(F)cc1)C1CCN(S(=O)(=O)N2CCCC2)CC1,-8.5,4.6,-10.1%,-3.5%,9.3%,9.8%
COc1ccc(-c2cccc(-c3cc(=O)oc4cc(OC)c(OC)c(OC)c34)c2)cc1,i,25.7,.,-13.0%,.,?
Cc1noc(C)c1COC(=O)c1cccnc1Cl,-17.1,-1.1,1.6%,-3.4%,9.6%[46.1 µM],35.7%
COc1ccccc1-n1c(N)cc(=O)nc1SCC(=O)Nc1cc(C)on1,-3.2,11.2,-0.3%,-8.9%,29.9%[46.1 µM],6.6%
CCN(CC(=O)NCc1cccs1)C(=O)/C=C/c1ccc(OC)c(OC)c1,.,.,-11.5%,-6.8%,-14.7%,-10.4%
COC(=O)c1c(NC(C)=O)sc(C(=O)Nc2ccccc2F)c1C,12.8,6.9,16.0%,35.3%,23.3%[46.1 µM],?
Cc1ccc(OCCn2cc(/C(N)=N/O)c3ccccc32)cc1C,1.9,-2.0,3.4%,?,-27.3%,?
O=C(CC(=O)NN=C1CCCC1)NCCc1ccccc1,-0.9,-5.2,-0.3%,1.7%,-0.9%,13.5%
Oc1[nH]c2ccccc2c1C=Nc1ccc2c(c1)OCO2,68.0*,64.9*,?,-5.1%,?,?
CCC(C)NC(=O)c1cn(CC)c2cc(N3CCN(C(=O)c4ccco4)CC3)c(F)cc2c1=O (stereo not given),16.8,8.4,?,-17.8%,4.4%[46.1 µM],14.1µM*
NC(=O)CC(NC(=O)Cc1cccc2ccccc12)c1ccc(NCCN2CCCC2)c([N+](=O)[O-])c1 (stereo not given),11.1,-3.5,.,0.6%,.,23.1%
COC(=O)CCNC(=O)c1ccc2nc(Cc3ccc(OC)cc3)oc2c1,.,.,-18.7%,5.7%,4.6%,26.7%
COc1ccc(/C=C2\SC(=S)N(CC(=O)OCC(=O)Nc3cc(Cl)cc(Cl)c3)C2=O)cc1,-6.1,2.0,.,4.9%,.,-4.9%
N#CCC(=O)Nc1nc(-c2ccc3c(c2)OCCO3)cs1,55.7*,32.2*,.,56.9%,.,-1.6%
Cc1cccc(C)c1OCc1cc(C(=O)N2CCNC(=O)C2)no1,16.2,23.7*,.,12.7%,.,2.4%
CC(c1ccccc1)n1c(Br)nc2c1c(=O)[nH]c(=O)n2C (stereo not given),.,-3.6,-6.0%,-6.9%,-2.9%,18.4%
COc1ccc(Cc2nc3ccc(C(=O)NCC4COCCO4)cc3o2)cc1OC (stereo not given),9.8,33.6*,.,-22.5%,.,-2.5%
CC#CCN(Cc1ccco1)C(=O)C1CCC(=O)N(Cc2ccccc2F)C1 (stereo not given),29.4,31.5*,?,20.1%,13.1%,-9.2%
CN(CC(=O)Nc1nc2ccccc2s1)S(=O)(=O)c1ccc(Cl)cc1,-2.6,-2.8,17.8%,-27.3%,14.1%,?
Cc1c(NC(=O)COC(=O)Cn2cc(C(F)(F)F)ccc2=O)cccc1[N+](=O)[O-],.,.,.,-9.8%,.,18.4%
SMILES,Shiga toxin inh,Cycloheximide cs,LASV entry inh,FMDV inh,MARV entry inh,HCV inhibitor
COC(=O)c1[nH]c2ccc(Br)cc2c1NC(=O)CN1CCN(C2CCCCC2)CC1,-27.8,-8.9,?,31.6µM*,6.51µM*,11.2µM*
NS(=O)(=O)c1ccc(CNC(=O)c2cc(=O)[nH]c3ccccc23)cc1,2.1,-4.8,0.9%,-2.9%,7.1%[46.1 µM],13.1%
CCSc1ccc(C(=O)Nc2ccc(Br)cn2)cc1[N+](=O)[O-],20.0,7.0,.,-4.4%,.,?
O=C(NC1CCCCC1)N1CCC(c2nc(-c3ccc(S(=O)(=O)N4CCCC4)cc3)no2)CC1,-15.6,-3.2,10µM*,?,-2.5%,?
S=c1[nH]nc(-c2ccc(Cl)cc2Cl)n1Cc1ccccc1,20.8,3.7,4.2%,-9.3%,31.5%,-3.7%
COC(=O)c1c(NC(=O)c2cccc(OC)c2)sc2c1CCC(C(C)(C)C)C2 (stereo not given),.,.,4.4%[46.1 µM],-14.2%,.,.
COc1ccccc1C(=O)N/N=C/c1ccc2c(c1)OCO2,88.9*,34.7*,?,48.9%,?,3.2%
COC(=O)c1ccccc1NC(=O)NCCc1ccccc1OC,82.9*,28.0*,-0.1%[46.1 µM],24.5%,?,-1.4%
CN(CC(=O)Nc1nc2ccccc2s1)S(=O)(=O)c1ccc(Br)cc1,23.6,8.6,-13.6%[14.3 µM],35.5µM*,-12.4%,?
O=C(NN=C1CCCCCC1)c1ccncc1,2.7,15.8,?,-11.2%,-25.3%[46.1 µM],1.9%
COc1ccc(CC(=O)OCC(=O)c2ccc(OC)c(OC)c2)cc1,.,.,-1.2%,-21.3%,7.8%,26.8%
CN(CCC#N)c1ccc(C=C(C#N)c2ccc(Br)cc2)cc1,.,.,.,7.3%,.,.
O=C(c1ccc2ccccc2c1)N1CCN(Cc2ccccc2)CC1,82.5*,27.8*,.,19.5%,.,-21.4%
COc1ccc(OCC(=O)Nc2cccc(C(C)=O)c2)cc1,-9.4,-1.3,21.5%,9.4%,3.1%[46.1 µM],17.7%
C=CCSc1nc(O)c(C2OC(=O)c3c2ccc(OC)c3OC)c(=O)n1-c1ccccc1 (stereo not given),12.2,-2.1,.,-4.6%,.,4.8%
O=C(Nc1ccc2c(c1)OCO2)c1noc2c1CCCCC2,100.8*,38.2*,?,-5.8%,?,1.2%
COc1cccc(C(=O)Nc2cccc(SC)c2)c1,62.7*,18.7*,-1.2%,7.6%,?,-22.9%
CCN(CC)c1ccc(C(=C2C=CC(=[N+](CC)CC)C=C2)c2ccc(N(CC)CC)cc2)cc1,.,.,.,8.91µM*,.,1.78µM*
COc1ccc(C(=O)Oc2ccc(/C=N/NC(=O)c3cccnc3)cc2OC)cc1,.,.,.,-18.9%,.,6.0%
CCOC(=O)c1ccc(N=C2SC(C(=O)Nc3ccccc3)CC(=O)N2C)cc1 (stereo not given),.,.,16.0%[46.1 µM],-14.7%,.,.
O=C(c1c[nH]c(C(=O)N2CCN(Cc3ccccc3)CC2)c1)C1CCCCC1,51.5*,23.8,.,-23.9%,.,-13.6%
CCC/C(=N\NC(=O)c1cccc(C)c1)c1ccccc1,59.3*,56.4*,?,11.4%,0.5%,10.2%
CC(=O)NS(=O)(=O)c1ccc(NC(=O)c2cccc(OCc3c(C)noc3C)c2)cc1,.,.,.,0.7%,.,4.9%
